Our source for the MAPPIT interaction score values is the supplement of paper PMC10105736.

Values without a mark were called inactive.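 How the source made its calls: active = MAPPIT score above the 99th percentile of random reference set scores in the same batch; inactive = at or below it.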

Experiment in all cases: MAPPIT interaction score (arbitrary units); higher = stronger binary interaction signal, active = hit call of the paper
For one assay, the target named is Jupiter. The following applies: MAPPIT configuration: N-N; pair source set: DPIM.
The next assay addresses Pfdn2. The note with it: MAPPIT configuration: N-N; pair source set: Lit-BM-16.
The next assay has as its target Lcp1. The note with it: MAPPIT configuration: N-N; pair source set: DPIM.
In a further assay the target is Kaz. The note with it: MAPPIT configuration: N-N; pair source set: Curagen_low_conf.
The next assay deals with JMJD4. The note with it: MAPPIT configuration: N-N; pair source set: Curagen_low_conf.
A further assay has as its target Pdha. The following applies: MAPPIT configuration: N-N; pair source set: Lit-BS-16.
The next assay concerns the target Pih1D1. The following applies: MAPPIT configuration: N-N; pair source set: Finley_Y2H.
Another assay deals with Sms. The following applies: MAPPIT configuration: N-N.
The next assay deals with LTV1. The note with it: MAPPIT configuration: N-N; pair source set: screen_1.
A further assay concerns the target JIL-1. The following applies: MAPPIT configuration: N-N; pair source set: Lit-BM-16.
For the next assay, the target named is TrxT. The following applies: MAPPIT configuration: N-N; pair source set: screen_2.
Another assay deals with LRR. The note with it: pair source set: RRS.
The target of the next assay is Jheh2. The following applies: MAPPIT configuration: N-N; pair source set: Lit-BS-16.
The next assay has as its target Lac. The note with it: pair source set: Lit-BM-16.
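Further: HEK293T cells with Epo stimulation, STAT-responsive firefly luciferase reporter, fold induction versus unstimulated cells divided by the larger fold induction of two negative controls lacking either bait or prey.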

B1: rswl (protein)
chain: MLKHFARWRLGSQLLKGCAAPVRQASKTSSAENLIAGTEEPQKKFVNPFSQPAPALSNDTISENKEERDKRLKVLQLEADIAHQEGRRVPSLEFFKDHHWEHVLTLPTKSARIKYFGYLWQIEMKKEADQRKKAERAKEAERRVAEMRKEREENTHIIYGLGHTSLFLRIYDTTINHWQNNRLTRAMQFAPKMVLDCSYDEHMNNREATYAAKQLMMCFAENRMNDEPFDLHYCNTQMDSRCMQSLQRYIPTMHNPEFPINLHSKCFTELFPKQNLVYLTPHCREDLVTYNPDDIYIVGAMVDTMNNEPLSLAKAKRLGLRMARLPLDRYLQWGSGSGKSLTLNQMINIMLDLKKTGDWDTALKHVPRRKVVQNEFQPRREKDHWSTGTRARKLNMRIDHLFDFDENRRQATSYATPQNVRQRREGLEFQLDTWATGKQKKKQRQN
For B1, the MAPPIT interaction score with Jupiter was 0.211.

B2: Pfdn5 (protein)
chain: MAATPSAPAKSEMIDLTKLSPEQLIQIKQEFEQEITNVQDSLSTLHGCQAKYAGSKEALGTFQPNWENRQILVPLTSSMYVPGRVKDLNRFVIDIGTGYYIEKDLEGSKDYFKRRVEYVQEQIEKIEKIHLQKTRFYNSVMSVLEMKQAAAAKLQSQQQSQPAVTQSS
Consider B2, for which the MAPPIT interaction score with Jupiter was -0.0979; with Pfdn2, 5.87 (active).

B3: B52 (protein)
chain: MVGSRVYVGGLPYGVRERDLERFFKGYGRTRDILIKNGYGFVEFEDYRDADDAVYELNGKELLGERVVVEPARGTARGSNRDRYDDRYGGRRGGGGGRYNEKNKNSRSSSRYGPPLRTEYRLIVENLSSRVSWQDLKDYMRQAGEVTYADAHKQRRNEGVVEFASLSDMKTAIEKLDDTELNGRRIHLVEDRRGGRSGGGGGSGRGRSRSSSSRSRSRSRRRSRSRRSSHSRSKSRSRSKSRGGRSKSKSPVKSRSRSRSRSNKSRDVSKSKSKSHSRTRSRSPKRERDSRSRSRSVSKRESRSRSRSKSIHRDSRSRPPTVSFKSSFYKFTTMPFFCSDRSASAENKSRSRSRSRSASPKNGNASPDRNNESMDD
B3: the MAPPIT interaction score with Lcp1 was -0.142.

B4: Cpn (protein)
chain: MEPGTIPSPVSAPVAAPVTPSAVAAPVQVVSPAAVAPAPAAPIAVTPVAPPPTLASVQPATVTIPAPAPIAAASVAPVASVAPPVVAAPTPPAASPVSTPPVAVAQIPVAVSAPVAPPVAATPTPVAPIPVAAPVIATPPVAASAPTPAAVTPVVSPVIATPPVVPANTTVPVAAPVAAVPAAVPVVAPVLAPAVAPAVAPVVAETPAPPPVAEIPVATIPECVAPLIPEVSVVATKPLAAAEPVVVAPPATETPVVAPAAASPHVSVAPAVETAVVAPVSASTEPPVAAATLTTAPETPALAPVVAESQVAANTVVATPPTPAPEPETIAPPVVAETPEVASVAVAETTPPVVPPVAAESIPAPVVATTPVPATLAVTDPDVTASAVPELPPVIAPSPVPSAVAETPVDLAPPVLPPVAAEPVPAVVAEETPETPAPASAPVTIAALDIPEVAPVIAAPSDAPAEAPSAAAPIVSTPPTTASVPETTAPPAAVPTEPIDVSVLSEAAIETPVAPPVEVTTEVAVADVAPPEAAADLIIEPVEPPAPIPDLLEQTTSVPAVEAAESTSSPIPETSLPPPNEAVASPEVAVAPITAPEPIPEPEPSLATPTEPIPVEAPVVIQEAVDAVEVPVTETSTSIPETTVEYPVAEKVLDPAITEAPVTTQEPDVANINDGAPATEITTPAVEIVTAAAEVSDTAIPLIDPPVPQEIAVAEIPETETKPAEVIVEQSTIPIEAPVPEVSKYAEPVISEAPAAEVPITAGDNPDNTSVGISEVVPTIAEKAVEEVPTSEIPEQSSSPSDSVPVAKITPLLRDLQTTDVSLLAIAATLDAIGEKLKDQKARNQQVMDRLCEIEKILGPPKSN
In the case of B4, the MAPPIT interaction score with Kaz was 0.293.

B5: Hsp60B (protein)
chain: MFRSCVPKAITSSRCFARMYSKDVRFGSGVRAMMIRGVDILADAVAVTMGPKGRSVIVERPWTSPKITKDGFTVARSIALKDQHMNLGAKLVQDVADNTNESAGDGTTTATVLARAIAKEGFNQITMGANPVEIRRGVMLAVDVVKDKLKEMSKAVETREEIQQVATLSANGDTEIGRLIGEATDKVGPRGTITVKDGKRLKDELNIIQGLRFDNGYVSPFFVNSSKGSKVEFANALVMISLKKITGLSQIVKGLEQSLRQRRPLIIIAEDISGEALNALVLNKLRLGLQVCAVKSPSYGHHRKELIGDISAATGATIFGDDINYSKMEEAKLEDLGQVGEAVISKDSTMLLQGKPKTGLLEMRIQQIQDELAEKQIKPEQRDRLRQRLSALTKGVAVLHIGGGSEVEVNEKKDRVVDALNATRAAIEEGIVPGGGTAFLRCIPYLQELKTESADLQKGVDIVCNALRMPCQTIAQNAGVDGPMVVAKVLNGSEDYGYDAMGDEYCRLVEKGIIDPTKVLRTAITDAAGVASLLSTTEVVITDSRNDDLLSKLSGAGGGMDDGLDMNMGGLEELAALSGLGGMGGMGGMGGMGGMGGMGGGFGGMGAGGGMSASASNDGPTAEEMNEMVKAIPGMEQVEVRDIDSGMM
For the molecule B5, the MAPPIT interaction score in the assay with JMJD4 is 0.939; in the assay with Pdha, 1.16; with Pih1D1, 0.845; with Sms (pair source set: Finley_Y2H), 1.94; with Sms (pair source set: Lit-BM-16) it was 1.8.

B6: bys (protein)
chain: MGKPKKANVATIKNVNLEKQITEGRVAKNKNKDKVKLRAEESANIDARSSQKILAAAKLQQLELDEENFPSLVTVKKVNFSLNDGHVKEDEEVNETDLMADLDMDEDDVAAFERFQQPAQEGKRTLHLSKMIMQKIQEKEADIHTKISDEGSLKIEEIDPKVKEMYEGVRDVLKRYRSGKIPKAFKIIPKLRNWEQILFITEPHNWSAAAMFQGTRIFCSVLSQAMAQRFYNLVLLPRVRDDLCEYKKLNMHLYNALKRALFKPAAFMKGIILPLLEGGDCTLREAIIFGSVVARSSIPVLHSSACLLKICEMAYSGANSIFIRYFLDKRYALPYRVVDAAVFHFLRFENDKRELPVLWHQSLLTFAQRYKNDISSEQRDALLQLLKKKSHFKITPDVRRELQAASCRDVEMMETDNGLAGQPAKMYTDADVEYEG
Regarding B6, the MAPPIT interaction score with LTV1 is 1.68.

B7: msl-2 (protein)
chain: MAQTAYLKVTRIAMRSASNLSKRRVEELNSGLGELRQLLSCVVCCQLLVDPYSPKGKRCQHNVCRLCLRGKKHLFPSCTQCEGCSDFKTYEENRMMAAQLLCYKTLCVHLLHSALFGELAGMRPQVARELVPRIKLPPKTTQEFIREGSNISDTFDIFLPQPDLPFLKDMPTSLPAETPPTSAVTTPELPYDHHLNISDIEAEAAATAEQGHFSPLPLLPTGSRMGMLSHAGQIVIATESSESGFMDQAWTDQVDLSGTVSVSKYTNSGNNFAVSYVMPTSATTKFDPQELQIGQVVQMADSTQLAVLAAVEETVETSTQLTVLSTTVEETVETSTQLEVLTSAEEPNEISDQLANLQVEESDEALVEETVEEAEGTSIPSEVVAEHMEEDQHLDVHTSQSPTQTEMEEAVEEHVATKTQLGHVQTELQDAESLQKDFEDAKAAAEEAKEKEKDLHAISAELQKEDSDEPTLKRKRTRTLKASQAAKIEPVPSEVKTKVQSGKGALRRIRGKDKEEKVKPPKPKCRCGISGSSNTLTTCRNSRCPCYKSYNSCAGCHCVCCKNPHKEDYVESDEDDDLEDFEMPKDVPEPMTQSEEPVVAEPRQEENSMAPPDSSAPISLVPLNNLQQSQHPLVLVQNEKGEYQGFNIFQGSKPLDPVTVGFTIRVQLQHTDGFGSLPQYAYIMPTIDPPNPPAPSLSPPPPPAPDREVIEPPAKKFRTSRTRRGRANFSALDTVDELVSGGSRSNSAAGDRSSATDNAHSLFEEIMSGSDDL
Take B7: the figures for the MAPPIT interaction score with JIL-1 and with TrxT were 0.418 and 0.135, respectively.

B8: CG33108 (protein)
chain: MSNISSVAPPPPPPPMIVTPSTPATTKERPVGDNITTDECTWACEYPEVQKGCYLSRVCQYTPPKHCQYYSVNSIVQVGPTCGLVALSMLLGGSPTADDLLKDAIDQEYTLNGELFSAQYLFELTRKHMPGPAACQLHVGPLDCKKVKELLKAGGCLLVPYDADVNHAPCVKNGHRAHWALIVGYLVDTQDRFYVLARHGKSRNLAVWPLDTLSQSNENLKEFAQPKGYPDDEFLLPPGGIGGSLGLNERCILVNGLPKQVIHVRWS
As for B8, the MAPPIT interaction score was 1.24 with LRR (MAPPIT configuration: N-C) and -0.128 in the assay with LRR (MAPPIT configuration: N-N).

B9: Srp68 (protein)
chain: MVVQEDNPNTGDVQEKTETAPVAEPSKIFTVEILHMIKDAQQQHGLRHGDFQRYRGYCSRRIRRLRKALKYPQGDKRHFKRRDVTIGQLTGKKADERFIHIPLICAERAWAYAMQLKQESNTEPRKRFHLVNKLRRACFYALQLQELCNTEAFDARTKLECEAYVAWMHGTLHFELQLWKTAGEHLKRAQVVYENLGKALPEDEQELYRAKVNEFTPNLRYCAYNISGGASGGKIDEILELRAQGVLENLDVLVSQTKTESSEGLQTIDWRGRKVTVRPEKVRLFLLSAQELDKSLAKTTKQDAKIELIERILMDCKDAIQAVRDEIKQDPKLRSLTTGQTVSGVQYLLAYLSYIRHSRTLQRNLCLVEQAKLNFYDPNLQSQQNVGDGKRVRPQDLARLYEIILQNVTEMQQINGLEDDATYQSEVENLAITFKAFRCYYIALTLIDIKKWKEAVALYERASNYATEALKGKSSPEFQLQEELKKVVSAIDGCKFSAHAYSVLEDDNSEESGTTTKSQKTTKPLYERLSLYKEDQSLHTKAPNVFKLTPDMEPIPCKPIFFDLAMTYVELPSLEGKLESPGKKGASITGFVKGFLGWGGGGNK
Take B9: the MAPPIT interaction score with Jheh2 is -0.0601.

B10: Lac (protein)
chain: MWRPSISNCVWSTLLLAIFVQQTLAQRTPTISYITQEQIKDIGGTVEFDCSVQYAKEYNVLFLKTDSDPVFLSTGSTLVIKDSRFSLRYDPNSSTYKLQIKDIQETDAGTYTCQVVISTVHKVSAEVKLSVRRPPVISDNSTQSVVASEGSEVQMECYASGYPTPTITWRRENNAILPTDSATYVGNTLRIKSVKKEDRGTYYCVADNGVSKGDRRNINVEVEFAPVITVPRPRLGQALQYDMDLECHIEAYPPPAIVWTKDDIQLANNQHYSISHFATADEYTDSTLRVITVEKRQYGDYVCKATNRFGEAEARVNLFETIIPVCPPACGQAYIAGAEDVSATSFALVGILAALLFAR
Turning to B10, the figures for the MAPPIT interaction score with Lac (MAPPIT configuration: N-C) and in the assay with Lac (MAPPIT configuration: N-N) were -0.593 and -0.017, respectively.

B11: Clp (protein)
chain: MDILLANVSGLQFKAERDLIEQVGAIPLPFYGMDKSIAAVCNFITRNGQECDKGSACPFRHIRGDRTIVCKHWLRGLCKKGDQCEFLHEYDMTKMPECYFYSRFNACHNKECPFLHIDPQSKVKDCPWYKRGFCRHGPHCRHQHLRRVLCMDYLAGFCPEGPSCKHMHPHFELPPLAELGKDQLHKKLPTCHYCGELGHKANSCKQYVGSLEHRNNINAMDHSGGHSGGYSGHSGHIEGADDMQSNHHSQPHGPGFVKVPTPLEEITCYKCGNKGHYANKCPKGHLAFLSNQHSHK
For B11, the MAPPIT interaction score in the assay with Jupiter is -0.085.
